In the library only some 1.1% were active in any assay of this set; here they are far more common.
RecA splice inh: Mtb RecA intein splicing inhibitors, primary screen, biochemical, fluorescence, HTS. cell-free RecA intein splicing. Protein RecA (Mycobacterium tuberculosis (strain ATCC 25618 / H37Rv)), P9WHJ3. inhibition, % (test concentration not listed). 290,000 tested, 0.75% active; in the data active = inhibition above about 30%; inconclusive = no clear call, values can overlap the other calls;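 note: 0% = vehicle wells and 100% = reference inhibitor control wells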
Y pestis TopoI: Yersinia pestis topoisomerase I inhibitors, primary screen, biochemical, cleavage product accumulation, plate reader, single point. DNA topoisomerase I (Yersinia pestis CO92). activity, % at 10 µM. Y. pestis Topo-I cleavage product accumulation. 360,000 tested, 0.064% active; in the data active = activity above about 50%, passing the limit was not always enough; inconclusive = no clear call, values can overlap the other calls
Mtb betalactam: beta-lactam sensitization of Mtb H37Rv, H37Rv; AID 434955, 2010; M. tuberculosis H37Rv growth with meropenem, percent inhibition; inhibition, % at 25 µM; 330,000 tested, 0.27% active;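 note: growth measured after seven days incubation then overnight dye step; 0% = bacteria only wells and 100% = bacteria with antibiotic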
BJeLR lethal: MLPCN primary cell-based screen for lethality selective to Ras in HRASV12 cells; BJeLR (HRASV12) viability, CellTiter-Glo ATP luminescence, 48 h; inhibition, % (test concentration not listed); 300,000 tested, 0.17% active; AID 1554, 2009; in the data active = inhibition above about 50%; inconclusive = no clear call, values can overlap the other calls
BioA inh-1: M. tuberculosis BioA enzyme inhibitors, primary screen, biochemical, plate reader, single point, HTS | 7,8-diaminopelargonic acid synthase BioA (Mycobacterium tuberculosis) | 360,000 tested, 0.096% active | AID 602481, 2012 | purified M. tuberculosis BioA enzyme | inhibition, % at 9.99 µM; in the data active = inhibition above about 40%; inconclusive = no clear call, values can overlap the other calls
CCHF vOTU inh-1: CCHFV vOTU protease inhibitors, primary screen, biochemical, Pep-AMC substrate, fluorescence; 370,000 tested, 0.55% active; Crimean-Congo hemorrhagic fever virus L polyprotein viral ovarian tumor (vOTU) protease …; inhibition, % at 11.5 µM; in the data active = inhibition above about 30%; note: 0% = vehicle wells with enzyme and 100% = no enzyme wells
BioA inh-2: Mtb BioA enzyme inhibitors, dose response, biochemical, plate reader, cherry-pick samples, set 03. shares compounds with BioA inh-1. purified BioA enzyme. max activity, %. 310 tested, under 10 active. AID 651679, 2012;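 note: top concentration of the dilution series was 10 µM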
Target sequence (P9WQ81 whole entry, looked up): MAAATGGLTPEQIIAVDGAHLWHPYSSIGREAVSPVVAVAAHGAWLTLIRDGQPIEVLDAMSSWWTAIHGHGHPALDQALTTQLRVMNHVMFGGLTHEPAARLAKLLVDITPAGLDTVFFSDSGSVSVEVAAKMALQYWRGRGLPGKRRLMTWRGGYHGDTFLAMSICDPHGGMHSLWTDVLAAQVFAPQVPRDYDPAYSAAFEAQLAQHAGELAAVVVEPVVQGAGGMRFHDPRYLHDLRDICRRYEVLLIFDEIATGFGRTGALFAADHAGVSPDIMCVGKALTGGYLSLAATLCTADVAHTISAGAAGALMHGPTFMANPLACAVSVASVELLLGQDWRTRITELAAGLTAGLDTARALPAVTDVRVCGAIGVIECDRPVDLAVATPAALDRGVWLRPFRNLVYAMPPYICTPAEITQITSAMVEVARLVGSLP
HepG2 tox 2: cytotoxicity in HepG2 cells, dose response, cytotoxicity control, cell-based, plate reader, cherry-pick, two tests | shares compounds with BioA inh-1 | max activity, % | 310 tested, under 10 active | AID 651898, 2012
3T3 cytotox 5: cytotoxicity in NIH3T3 fibroblasts, dose response, cytotoxicity control, cell-based, plate reader, cherry-pick, two tests | AID 651900, 2012 | activity change, negative = cytotoxicity, % at 26 µM | 310 tested, under 10 active | shares compounds with BioA inh-1
CCHF vOTU inh-2: CCHFV vOTU protease inhibitors, confirmation, biochemical, Pep-AMC substrate, fluorescence. shares compounds with CCHF vOTU inh-1. Recombinant CCHFV vOTU. inhibition, % at 11.5 µM. 1,900 tested, 17% active. AID 686976, 2013; in the data active = inhibition above about 30%
* hit, by the source's call. Unless noted, the rule behind the calls is not given here.

For Cc1ccccc1-n1c(SCC(=O)N(C)C2CCS(=O)(=O)C2)nc2ccccc2c1=O (stereo unspecified) the results were RecA splice inh -1, Y pestis TopoI -11, Mtb betalactam 1, BJeLR lethal -19, BioA inh-1 60*, CCHF vOTU inh-1 -15, BioA inh-2 -3, HepG2 tox 2 18 and 3T3 cytotox 5 0.
Screening Cc1ccc(C(=O)OCC(=O)Nc2ccc(Cl)cn2)s1 returned Y pestis TopoI 1, Mtb betalactam 14, BioA inh-1 -1 and CCHF vOTU inh-1 0.
`CCN(CC)c1ccc2cc(C(=O)c3cccs3)c(=O)oc2c1` gave BioA inh-1 91*, CCHF vOTU inh-1 17, BioA inh-2 -7, HepG2 tox 2 49 and 3T3 cytotox 5 -9.
Screening N#Cc1ccc(-c2ccc3c(c2)[C@H]2[C@H](CCN2S(=O)(=O)c2ccccc2F)[C@H](CO)N3)cc1 returned BioA inh-1 1.
`Nn1c(SC/C=C/c2ccccc2)nnc1-c1cccnc1` gave RecA splice inh -2, Y pestis TopoI 2, Mtb betalactam -1, BJeLR lethal 4, BioA inh-1 109*, CCHF vOTU inh-1 -5, BioA inh-2 4, HepG2 tox 2 -11 and 3T3 cytotox 5 12.
`COc1ccc(CN2C[C@@H](C)[C@H](OC)CN(C)C(=O)c3ccc(NC(=O)C4CC4)cc3OC[C@H]2C)cc1` gave BioA inh-1 3.
Screening COc1ccc(-c2nc3ccc(Cl)cn3c2Cc2ccccc2)cc1OC returned BioA inh-1 70*, CCHF vOTU inh-1 -1, BioA inh-2 -9, HepG2 tox 2 -13 and 3T3 cytotox 5 -7.
Screening O=C(Nc1ccccc1F)N[C@H]1CC[C@@H](CCNS(=O)(=O)c2ccc(Cl)cc2)O[C@H]1CO returned BioA inh-1 1.
O=C(CSc1nncs1)N1c2ccccc2Sc2ccccc21 was read as RecA splice inh 9, Y pestis TopoI -4, Mtb betalactam -18, BJeLR lethal 6, BioA inh-1 44*, CCHF vOTU inh-1 -16, BioA inh-2 -2, HepG2 tox 2 -12 and 3T3 cytotox 5 -3.
`O=C(Nc1ccc2c(c1)[C@H]1C[C@@H](CC(=O)N3CCc4ccccc4C3)O[C@H](CO)[C@H]1O2)c1cccnc1` gave BioA inh-1 55*, BioA inh-2 -4, HepG2 tox 2 inactive and 3T3 cytotox 5 -7.
Screening C[C@@H]1CN([C@H](C)CO)C(=O)c2cc(NC(=O)C3CCCCC3)ccc2O[C@@H](C)CCCCO[C@H]1CN(C)Cc1ccc(C(=O)O)cc1 returned BioA inh-1 0.
For C[C@H](CO)N1C[C@H](C)[C@@H](CN(C)Cc2ccc(C(F)(F)F)cc2)Oc2ccc(NC(=O)c3ccncc3)cc2CC1=O the results were BioA inh-1 1.
Screening Cc1ccc(/C=C(\CCC(=O)O)c2nc3ccccc3s2)cc1[N+](=O)[O-] returned RecA splice inh 11, Y pestis TopoI 10, Mtb betalactam 6, BJeLR lethal -11, BioA inh-1 90*, CCHF vOTU inh-1 31*, BioA inh-2 -5, HepG2 tox 2 6, 3T3 cytotox 5 2 and CCHF vOTU inh-2 21.
CC(C)NC(=O)N(C)C[C@H]1Oc2ccc(NC(=O)Cc3cn(C)c4ccccc34)cc2C(=O)N([C@@H](C)CO)C[C@H]1C was read as BioA inh-1 1.
Screening O=C(Cc1ccccn1)c1ccc(Cl)cc1 returned RecA splice inh 1, Y pestis TopoI 3, Mtb betalactam 68, BJeLR lethal 7, BioA inh-1 2 and CCHF vOTU inh-1 3.
Screening CCOc1ccc(NC2=CC(=O)C(=O)c3ccccc32)cc1 returned Y pestis TopoI -11, CCHF vOTU inh-1 91* and CCHF vOTU inh-2 45*.
CN1C(=O)c2cc(NC(=O)Cc3cccs3)ccc2OC[C@H]2O[C@H](CC(=O)O)CC[C@@H]21 was read as BioA inh-1 -1.
`CCCCC[n+]1ccn(C2=C([O-])c3ccccc3C(=O)/C2=N\S(=O)(=O)c2ccccc2)c1` gave RecA splice inh 6, Y pestis TopoI 10, Mtb betalactam 3, BJeLR lethal 8, BioA inh-1 0 and CCHF vOTU inh-1 16.
CC(=O)c1ccc(C(=O)N2CCCC(C(=O)c3ccc(Cl)cc3)C2)s1 (stereo unspecified) was read as RecA splice inh 3, Y pestis TopoI 13, Mtb betalactam 0, BJeLR lethal 6, BioA inh-1 49*, CCHF vOTU inh-1 15, BioA inh-2 -6, HepG2 tox 2 7 and 3T3 cytotox 5 -2.
For COc1ccc(C)cc1NC(=O)NC1CCN(Cc2ccccc2)CC1 the results were RecA splice inh -1, Y pestis TopoI 3, Mtb betalactam 99, BJeLR lethal -9 and CCHF vOTU inh-1 -2.
`CC(C)(C)c1cc(C(=O)Nc2cccnc2)cc(C(=O)Nc2cccnc2)c1` gave RecA splice inh 1, Y pestis TopoI 5, Mtb betalactam 9, BJeLR lethal 4, BioA inh-1 45*, CCHF vOTU inh-1 19, BioA inh-2 4, HepG2 tox 2 11 and 3T3 cytotox 5 8.
Screening CO[C@H]1CN(C)C(=O)c2ccc(NC(=O)NC(C)C)cc2OC[C@@H](C)N(CCC(F)(F)F)C[C@H]1C returned BioA inh-1 0.
`COc1ccc(CN2CCNC(=O)C2CC(=O)N(C)Cc2nccs2)c(OC)c1` (stereo unspecified) gave RecA splice inh 1, Y pestis TopoI 3, Mtb betalactam 6, BJeLR lethal 0, BioA inh-1 -1 and CCHF vOTU inh-1 -4.
`CCOC(=O)c1cnc(Cc2ccccc2)[nH]c1=O` gave RecA splice inh 2, Y pestis TopoI 2, Mtb betalactam 5, BJeLR lethal -2, BioA inh-1 -2 and CCHF vOTU inh-1 -6.

High-throughput results as filed in PubChem.
